# According to PMC11062922 (Nature Chemical Biology, 2023):
# Where two headings read alike, the source gives them in different places.
# Assays:
# Set-up in all cases: species or system human, MV4-11 + K-562 + COLO205 + SK-N-BE2 + OVCAR-8
# CIT = conditions: read-out: apparent Kd, n = 1
# RPS6KA3 = conditions: read-out: apparent Kd, n = 1
# CDC7 = conditions: read-out: apparent Kd, n = 1
# CDK6 = conditions: read-out: apparent Kd, n = 1
# NUAK2 = conditions: read-out: apparent Kd, compound concentrations: 100 nM and 1000 nM (sheet 'Samples'), n = 1
# AKT2 = conditions: read-out: apparent Kd, n = 1
# PRKG1 = conditions: read-out: apparent Kd, n = 1
# PIK3CA = conditions: read-out: apparent Kd; compound concentrations: 100 nM and 1000 nM (sheet 'Samples'), CATDS: 0.13947400940733601; n = 1
# NQO2 = conditions: read-out: apparent Kd; compound concentrations: 100 nM and 1000 nM (sheet 'Samples'), CATDS: 3.5438928095243502E-2; n = 1
# ABL1 = conditions: read-out: apparent Kd; compound concentrations: 100 nM and 1000 nM (sheet 'Samples'), CATDS: 0.106160515103876; n = 1
# AKT3 = conditions: read-out: apparent Kd; compound concentrations: 100 nM and 1000 nM (sheet 'Samples'), CATDS: 1.96345458497789E-2; n = 1
# PTK6 = conditions: read-out: apparent Kd; compound concentrations: 100 nM and 1000 nM (sheet 'Samples'), CATDS: 5.6771173878132498E-2; n = 1
# SRC = conditions: read-out: apparent Kd; compound concentrations: 100 nM and 1000 nM (sheet 'Samples'), CATDS: 6.9151530133692504E-2; n = 1
# YES1 = conditions: read-out: apparent Kd; compound concentrations: 100 nM and 1000 nM (sheet 'Samples'), CATDS: 0.102310323687496; n = 1
# [1] = compound concentrations:100 nM and 1000 nM (sheet 'Samples')
structure (smiles),measurement,setting,value
Cc1occc1-c1nc(N)c(OC[C@@H](N)Cc2c[nH]c3ccccc23)cc1-c1cc2c(C)n[nH]c2cn1 [GSK1660450B],potency estimated from few doses,CIT; [1],135 nM
same,potency estimated from few doses,RPS6KA3; [1],861 nM
NS(=O)(=O)c1ccc(NC=C2C(=O)Nc3ccc4ncsc4c32)cc1 [GW589933X],potency estimated from few doses,"CDC7; compound concentrations: 100 nM and 1000 nM (sheet 'Samples'), CATDS: 1.6133442669584601E-2",2200 nM
same,potency estimated from few doses,"CDK6; compound concentrations: 100 nM and 1000 nM (sheet 'Samples'), CATDS: 2.1682770776227499E-2",765 nM
same,potency estimated from few doses,NUAK2; CATDS: 1.7918277394981801E-2,1420 nM
Nc1nc(-c2ccc3c(N)n[nH]c3c2)cc(N2CCCC(NC(=O)c3ccccc3)C2)n1 (stereo not drawn) [GSK2286775B],potency estimated from few doses,AKT2; [1],1370 nM
same,potency estimated from few doses,CDK6; [1],1510 nM
Cl.Cl.NCC(NCc1ccc(-c2ccnc3[nH]ccc23)s1)c1ccccc1.NCC(NCc1ccc(-c2ccnc3[nH]ccc23)s1)c1ccccc1 (stereo not drawn) [GSK1321565A],potency estimated from few doses,PRKG1; [1],1060 nM
CCn1c(-c2nonc2N)nc2cncc(Br)c21 [SB-738004],potency estimated from few doses,CDC7; [1],655 nM
Cl.Cl.NCC(NC(=O)c1cc(-c2ccnc3[nH]ccc23)cs1)c1ccccc1.NCC(NC(=O)c1cc(-c2ccnc3[nH]ccc23)cs1)c1ccccc1 (stereo not drawn) [GSK1229959A],potency estimated from few doses,"CIT; compound concentrations: 100 nM and 1000 nM (sheet 'Samples'), CATDS: 3.2542810657946203E-2",113 nM
same,potency estimated from few doses,"PRKG1; compound concentrations: 100 nM and 1000 nM (sheet 'Samples'), CATDS: 9.38640843647673E-2",9.7 nM
CN[C@H](C#Cc1c(F)ccc2c1/C(=C/c1[nH]ccc1OC)C(=O)N2)CO.Cl [RO0283049-001],potency estimated from few doses,"CDK6; compound concentrations: 100 nM and 1000 nM (sheet 'Samples'), CATDS: 1.9484263699736298E-2",2150 nM
NS(=O)(=O)c1ccc(N/C=C2\C(=O)Nc3ccc4ncsc4c32)cc1 [GW297361X],potency estimated from few doses,"CDC7; compound concentrations: 100 nM and 1000 nM (sheet 'Samples'), CATDS: 3.3579769325783403E-2",1330 nM
same,potency estimated from few doses,"CDK6; compound concentrations: 100 nM and 1000 nM (sheet 'Samples'), CATDS: 3.48419374837717E-2",1200 nM
COc1cc[nH]c1/C=C1\C(=O)Nc2ccc([N+](=O)[O-])c(N3CC[C@@H](O)C3)c21 [RO0504985-000],potency estimated from few doses,NUAK2; CATDS: 3.1931655972065397E-2,1490 nM
CCC(CC)(CC)n1cnc2c(N)ncnc21 [SKF-97620],potency estimated from few doses,PIK3CA,53.9 nM
CNCC1CCn2c(c(C3=C(c4cn(C)c5ccccc45)C(=O)NC3=O)c3ccccc32)C1 (stereo not drawn) [RO0318676-000],potency estimated from few doses,"RPS6KA3; compound concentrations: 100 nM and 1000 nM (sheet 'Samples'), CATDS: 2.8652335073443402E-2",1620 nM
Cl.Cl.NC[C@H](CC1CCCCC1)NC(=O)c1ccc(-c2ccnc3[nH]ccc23)s1.NC[C@H](CC1CCCCC1)NC(=O)c1ccc(-c2ccnc3[nH]ccc23)s1 [GSK1581428A],potency estimated from few doses,PRKG1; [1],41.4 nM
COc1cc[nH]c1/C=C1\C(=O)Nc2ccc(F)c(C#C[C@@H](O)[C@@H](N)[C@@H](C)O)c21 [RO0283120-000],potency estimated from few doses,CDK6; [1],1140 nM
Cl.Nc1nc(-c2ccc3c(c2)C(=Cc2cc(Br)c(O)c(Br)c2)C(=O)N3)cs1 [GW407323A],potency estimated from few doses,"CDC7; compound concentrations: 100 nM and 1000 nM (sheet 'Samples'), CATDS: 3.34335879912959E-2",903 nM
same,potency estimated from few doses,NQO2,734 nM
Cl.Cl.Cl.c1ccc(Oc2ccc(Nc3ccnc4cc(-c5ccc(CN6CCNCC6)o5)ccc34)cc2)nc1.c1ccc(Oc2ccc(Nc3ccnc4cc(-c5ccc(CN6CCNCC6)o5)ccc34)cc2)nc1 [GW567142A],potency estimated from few doses,ABL1,36.7 nM
same,potency estimated from few doses,"AKT2; compound concentrations: 100 nM and 1000 nM (sheet 'Samples'), CATDS: 1.7589072796327002E-2",1790 nM
same,potency estimated from few doses,AKT3,1220 nM
same,potency estimated from few doses,PTK6,99.7 nM
same,potency estimated from few doses,SRC,70.8 nM
same,potency estimated from few doses,YES1,38.7 nM
